# Experimental data as given in the supplement of paper PMC11219838.
# A number with no mark means an inactive call.
# System: Caenorhabditis elegans L1 (N2)
# Test: survival and reproduction score of C. elegans L1 (0: 0-10 living worms, 1: 11-20, 2: 21-50, 3: >50, 4: overgrown) (score 0-4); higher = more worms, less nematicidal, active = 1 or less; extreme values may be limits of the assay
# Conditions: 60 µM; 6 days; temperature: 20 °C
# How it was run: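 Worm survival and reproduction were recorded as an ordinal score of living worms per well, read under a dissection microscope. Each 96-well well held about 20 synchronized C. elegans N2 L1s with E. coli HB101 in liquid NGM and compound at 60 µM final (0.6% v/v DMSO), sealed and shaken at 200 rpm, 20 °C, for 6 days. Scores ranged from 0 (0–10 worms) to 4 (overgrown, starved) and were the mean of two biological replicates.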
row,SMILES,survival and reproduction score
1,Cc1cc(C)c(OCc2nc(-c3ccncc3)no2)c(C)c1,4
2,Clc1ccc(-c2nnc(SCc3ccccc3)o2)cc1,4
3,COc1cccc(-c2nnc(SCc3ccccc3)o2)c1,4
4,O=C(CSc1nnc(-c2cc3ccccc3o2)o1)NC1CC1,4
5,Cc1cccc(OCc2nc(-c3ccc(Br)cc3)no2)c1,4
6,CCCC(=O)Nc1ccccc1-c1nc(-c2cccnc2)no1,4
7,COc1cccc(-c2noc(COc3ccc(C)cc3C)n2)c1,4
8,O=C(CSc1nnc(-c2ccc(Cl)cc2)o1)Nc1nccs1,4
9,CC(Sc1nnc(-c2ccccc2)o1)C(=O)Nc1nccs1 (centres undefined),4
10,CCOc1ccccc1-c1nc(-c2ccc(NC(=O)c3ccncc3)cc2)no1,4
11,CCOc1ccccc1-c1nc(-c2ccc(F)cc2)no1,4
12,Cc1cccc(-c2nnc(SCC(=O)Nc3ccccc3F)o2)c1,4
13,Cc1ccc(OCc2nc(-c3cccnc3)no2)c(Br)c1,4
14,Cc1cc(OCc2nc(-c3ccncc3)no2)cc(C)c1Br,4
15,Cc1ccc(OCc2nc(-c3ccc(Cl)cc3)no2)cc1C,4
16,COc1ccc(-c2nnc(SCC(=O)Nc3ccc(Br)cc3C(C)C)o2)cc1,4
17,COc1ccccc1-c1nnc(SCc2ccc(F)cc2)o1,4
18,COc1ccccc1-c1nc(-c2cccc(Br)c2)no1,4
19,Brc1ccc(CSc2nnc(-c3ccncc3)o2)cc1,4
20,Clc1ccccc1-c1noc(-c2ccccc2Cl)n1,2

row,SMILES,survival and reproduction score
1,O=C(Nc1ccccc1-c1nc(-c2cccnc2)no1)c1ccccc1Cl,4
2,Brc1cccc(-c2noc(-c3ccc4c(c3)OCO4)n2)c1,4
3,Cc1ccc(C)c(-c2nc(-c3ccc(Cl)cc3)no2)c1,4
4,Cc1cccc(-c2noc(-c3cccc(Cl)c3)n2)c1,4
5,Fc1ccc(-c2nc(-c3ccc(Br)cc3)no2)cc1,3
6,Cc1cccc(-c2noc(-c3ccc(Br)cc3)n2)c1,4
7,Brc1cccc(-c2nc(-c3cccnc3)no2)c1,4
8,COc1cccc(-c2noc(COc3ccc(C(C)C)cc3)n2)c1,4
9,CCOc1ccccc1-c1nnc(SCc2ccccc2)o1,4
10,COc1ccc(CCC(=O)Nc2ccc(-c3noc(COc4ccccc4C)n3)cc2)cc1,4
11,Clc1cccc(-c2nc(-c3ccccc3Cl)no2)c1,4
12,Cc1ccccc1CSc1nnc(-c2ccco2)n1C,2
13,Clc1ccc(CSc2nnc(-c3ccccn3)o2)cc1,4
14,COc1ccc(NC(=O)CSc2nnc(-c3ccc(Br)cc3)o2)cc1,4
15,CCCOc1ccc(-c2ccc(-c3nc(-c4ccccn4)no3)cc2)cc1,4
16,Cc1ccc(-c2nnc(SCC(=O)NCc3ccccc3)o2)cc1,4
17,O=C(CSc1nnc(-c2ccc(Br)cc2)o1)N1CCCCCC1,4
18,O=C(CSc1nnc(-c2ccccc2Cl)o1)c1ccc2c(c1)CCCC2,4
19,COc1ccccc1-c1nnc(SCc2ccc(C#N)cc2)o1,4
